Assay outcomes from PubChem BioAssay.
ADAM10 inh = human ADAM10 inhibitors, primary screen, biochemical, QFRET, HTS; Disintegrin and metalloproteinase domain-containing protein 10 (Homo sapiens), O14672; recombinant ADAM10, EDANS/DABCYL FRET peptide cleavage, 3 h; inhibition, % at 7 µM; 370,000 compounds, 0.62% hits;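 active means inhibition above a per-campaign cutoff equal to the mean of compounds falling between control-based bounds plus 3 SD, cut at about 20% in these data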;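 further: 0% = DMSO wells while the 100% control is not disclosed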
ADAM17 inh = ADAM17 inhibitors, primary screen, biochemical, QFRET | recombinant ADAM17, EDANS/DABCYL FRET peptide cleavage | inhibition, % at 6.95 µM | 370,000 compounds, 0.83% hits | AID 720648, 2013;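 active means inhibition above the mean of compounds lying between control limits plus 3 SD, set per campaign, cut at about 8.5% in these data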;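 further: 0% = DMSO-only wells as the low control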
FAS TE block = FAS thioesterase domain inhibitors, primary screen, biochemical, fluorescence intensity, uHTS. Fatty acid synthase (Homo sapiens), P49327. 360,000 compounds, 0.67% hits. inhibition, % at 15 µM. recombinant FAS-TE, OMFH fluorogenic substrate, fluorescence endpoint;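 active means compounds whose normalised, plate-corrected inhibition of enzyme fluorescence in the single-dose primary screen is 50% or more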;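 further: 0% = DMSO with enzyme and 100% = substrate without enzyme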
GC-A act = GC-A stimulated cGMP production enhancers – HEK293 GC-A cells, cGMP TR-FRET, EC30 ANP, primary screen; Atrial natriuretic peptide receptor 1 (Homo sapiens), P16066; 0% at EC30 ANP, 100% saturating ANP; activation, % at 10 µM; 370,000 compounds, 0.14% hits; AID 1671463, 2021; in the data active means activation above about 40%
NPR2 activator = human GC-B receptor activators, primary screen, HEK293 GC-B cells, cGMP TR-FRET, EC30 CNP; 0% at EC30 CNP, 100% saturating CNP; activation, % at 10 µM; 370,000 compounds, 0.11% hits; AID 1920062, 2024;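 active means activation at 10 µM reaching about 35% in either raw or pattern-adjusted values, limit read from the data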
ADAM10 ctr = ADAM10 inhibitors, counter-screen for ADAM17 exosite inhibitor project, biochemical, FRET, human ADAM10. recombinant ADAM10, EDANS/DABCYL FRET peptide cleavage, 3 h. 2,900 compounds, 47% hits. shares compounds with ADAM17 inh. inhibition, % at 6.95 µM. AID 743256, 2014;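 active means mean inhibition over the triplicate runs exceeds the activity threshold set in the earlier primary screen, cut at about 20% in these data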;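 further: 0% = DMSO wells and 100% = marimastat wells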
ADAM17 confirm = ADAM17 inhibitors, hit retest, confirmation, biochemical, QFRET peptide cleavage; 2,900 compounds, 65% hits; shares compounds with ADAM17 inh; AID 743257, 2014; recombinant ADAM17, EDANS/DABCYL QFRET peptide cleavage; inhibition, % at 6.95 µM;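 active means mean inhibition across replicates above the hit cutoff set in the primary screen, cut at about 8.5% in these data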;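 further: 0% = DMSO wells and 100% = marimastat wells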
An asterisk follows results filed as active. Compounds with a hit are over-represented: about 2% of the library has one in this group of screens.

For COC(=O)N1C[C@H](OC(=S)Nc2ccc(OC)cc2OC)[C@H]2C[C@@H]1c1ccccc1O2 the results were ADAM10 inh 0, ADAM17 inh 2, GC-A act -2 and NPR2 activator 2.
`CCOC(=O)c1sc(NC(=O)Nc2ccccc2)cc1C` gave ADAM10 inh 9, ADAM17 inh 9.2*, FAS TE block 18, GC-A act -7, NPR2 activator 0, ADAM10 ctr -10 and ADAM17 confirm 2.
For CC1=NN(C(N)=S)C(=O)C1N=Nc1cccc(Cl)c1 (centres undefined) the results were ADAM10 inh 5, ADAM17 inh 5, FAS TE block -3, GC-A act 6 and NPR2 activator -1.
`C=CCN1C(=O)[C@@H](CC(=O)N2CCSCC2)[C@]2(C(=O)OC)CCCCC=C12` gave ADAM10 inh -12, ADAM17 inh 2, GC-A act 7 and NPR2 activator -2.
`COc1ccc(N/N=C(\C#N)C(=N)N2CCOCC2)cc1` gave ADAM10 inh 7, ADAM17 inh 8.8*, FAS TE block -4, GC-A act -3, NPR2 activator 1, ADAM10 ctr 13 and ADAM17 confirm 6.
For COc1ccc(NC(=O)c2cc3sccc3n2Cc2ccc(F)cc2)cc1OC the results were ADAM10 inh 15, ADAM17 inh 9.8*, FAS TE block 24, GC-A act 0, NPR2 activator -4, ADAM10 ctr 3 and ADAM17 confirm 7.
Screening O=C(OC(C(=O)Nc1cc(Cl)cc(Cl)c1)c1ccccc1)C1=COCCO1 (centres undefined) returned ADAM10 inh 14, ADAM17 inh 9.8*, FAS TE block 32, GC-A act -25, NPR2 activator -16, ADAM10 ctr 31* and ADAM17 confirm 15*.
Cc1ccc(S(=O)(=O)N2CCCc3cc(NC(=O)c4c(F)cccc4F)ccc32)cc1 was read as ADAM10 inh 17, ADAM17 inh 12*, FAS TE block 19, GC-A act -1, NPR2 activator -2, ADAM10 ctr 27* and ADAM17 confirm 14*.
For Cc1nn(-c2ccccc2)c2c1C(c1ccc(Cl)cc1)N(c1ccccc1)C(=O)N2 (centres undefined) the results were ADAM10 inh 4, ADAM17 inh 1, FAS TE block 27, GC-A act -18 and NPR2 activator -11.
For COc1ccccc1NS(=O)(=O)c1ccc(Cl)c(NC(=S)NC(=O)C2CCCC2)c1 the results were ADAM10 inh 13, ADAM17 inh 9.9*, FAS TE block 30, GC-A act -2, NPR2 activator 3, ADAM10 ctr 38* and ADAM17 confirm 17*.
CCOC(=O)Cn1c(C(=O)OCC)cc2sccc21 was read as ADAM10 inh 1, ADAM17 inh 9.2*, FAS TE block -1, GC-A act -3, NPR2 activator -7, ADAM10 ctr 3 and ADAM17 confirm 7.
`CC[C@@]1(C(=O)OC)N[C@H](CN(C)S(=O)(=O)c2ccc(-c3ccccc3)cc2)[C@@H]2C(=O)N(C)C(=O)[C@@H]21` gave ADAM10 inh 7, ADAM17 inh 13*, FAS TE block 6, GC-A act 2, NPR2 activator -7, ADAM10 ctr 12 and ADAM17 confirm 6.
`COc1ccc2nc(Nc3ccc4c(c3)OCO4)sc2c1` gave ADAM10 inh 17, ADAM17 inh 9.8*, FAS TE block 11, GC-A act 4, NPR2 activator -6, ADAM10 ctr 8 and ADAM17 confirm 7.
For COC(=O)[C@]1(C)CN(C(=O)OC(C)(C)C)C2=C1C(=O)C[C@](C)(C(=O)OC(C)(C)C)C2 the results were ADAM10 inh -3, ADAM17 inh -5, GC-A act -1 and NPR2 activator 1.
CC1CCC(NC(=O)c2cnccn2)CC1 (centres undefined) was read as ADAM10 inh 3, ADAM17 inh 12*, FAS TE block -7, GC-A act -8, NPR2 activator -8, ADAM10 ctr 3 and ADAM17 confirm 2.
For COc1ccc(-n2c(SCC(=O)Nc3ccc4c(c3)OCO4)nc3sc4c(c3c2=O)CCCC4)cc1 the results were ADAM10 inh -7, ADAM17 inh -1, GC-A act -2 and NPR2 activator -3.
For Cc1ccc([N+](=O)[O-])cc1NC(=O)c1ccc(CSc2ccccc2)cc1 the results were ADAM10 inh 4, ADAM17 inh 3, FAS TE block 23, GC-A act -8 and NPR2 activator -3.
Screening CCc1ccc(-c2cc(C(=O)NCc3ccccn3)c3ccccc3n2)cc1 returned ADAM10 inh inactive, ADAM17 inh -177, FAS TE block 11, GC-A act 9 and NPR2 activator 2.
Screening C[C@@H]1CN([C@H](C)CO)C(=O)c2cc(NC(=O)Nc3cccc4ccccc34)ccc2O[C@H]1CN(C)Cc1ccc(C(F)(F)F)cc1 returned ADAM10 inh -34, ADAM17 inh -10, FAS TE block 9, GC-A act 1 and NPR2 activator -7.
`OC(CN1CCCCC1)Cn1c2ccc(Cl)cc2c2cc(Cl)ccc21` (centres undefined) gave ADAM10 inh 5, ADAM17 inh 2, FAS TE block -48, GC-A act -45 and NPR2 activator -15.
COc1ccc(/C=N/NC(N)=S)cc1OC(=O)c1ccccc1 was read as ADAM10 inh -1, ADAM17 inh 9.1*, FAS TE block 2, GC-A act -15, NPR2 activator -10, ADAM10 ctr 10 and ADAM17 confirm 8.
`O=C(Cn1nnc(-c2ccc(N3CCOCC3)cc2)n1)c1ccccc1` gave ADAM10 inh -3, ADAM17 inh 7, GC-A act -1 and NPR2 activator -7.
`Cc1ccccc1/C=N/N=C1/NC(=O)CCS1` gave ADAM10 inh 3, ADAM17 inh -1, FAS TE block -8, GC-A act 20 and NPR2 activator -2.
